An excerpt weighted towards active compounds, which were near 8.6% of everything screened.
LASV entry inh: qHTS for Inhibitors of binding or entry into cells for Lassa Virus; Potency, µM (titrated, usually from 49.2 µM), actives largely listed as inhibitors; 4.1% of 18,000 active; Lassa virus pseudotyped entry inhibition, cell-based qHTS
MARV entry inh: qHTS for Inhibitors of binding or entry into cells for Marburg Virus; Marburg virus pseudotype entry/binding inhibition, cell-based; Potency, µM (titrated, usually from 49.2 µM), hits mostly inhibitors; 6.5% of 18,000 active
Numbers stand for hits; - = inactive; ? = inconclusive; . = no result given; ! = repeats disagree; [ ] = remark or other dose. Calls come from the whole dose curve; tested in HEK293 cells.

SMILES | LASV entry inh | MARV entry inh
C=CC1CC2C=CCOP(=O)(O1)O2 (centres undefined) | - | ?
O=c1c(O)c(-c2ccc(O)c(O)c2)oc2c(O)c(O)cc(O)c12 | - | ?
CC12C=C(C=CCCc3ccco3)C(C)(C1)C(CCc1ccco1)CC2=O (centres undefined) | -[8.59 µM] | -[8.59 µM]
C=CC(C)(C)c1c2c(c(O)c3c(=O)c4ccc(O)c(O)c4oc13)C=CC(C)(C)O2 | ? | 20µM
COc1cc(OC)c2c(-c3cccc(-c4ccc(N(C)C)cc4)c3)cc(=O)oc2c1 | ? | 3.55µM
CC(C)=CCCC(C)=CCON=C1C[C@@H](O)[C@@H](O)[C@@H]2[C@H]3C(=O)N(Cc4ccc5c(c4)OCO5)C(=O)[C@@H]3CC[C@H]12 | . | -[8.59 µM]
C=COC[C@@H]1CN2[C@H](c3ccc(Br)cc3)[C@H](C)CC[C@H]2C(=O)O1 | -[8.59 µM] | -[8.59 µM]
COC(=O)C1=C(C)N(Cc2ccccc2)C(=S)NC1c1cccc(F)c1 (centres undefined) | -[8.59 µM] | -[8.59 µM]
CSCC[C@H](C=O)NC(=O)[C@H](CC(C)C)NC(=O)[C@H](CC(C)C)NC(C)=O | - | ?
CCOC(=O)CN1C(=O)NC(c2ccc(Br)cc2)C(C(=O)OC)=C1C (centres undefined) | -[8.59 µM] | -[8.59 µM]
CCCCCCCCCCCC1=C(O)C(=O)C=C(O)C1=O | 28µM! | -
c1ccc(Oc2ccc(Nc3ncc(-c4ccccc4)o3)cc2)cc1 | . | -
CS(=O)(=O)CCNCc1nc(-c2ccc3ncnc(Nc4ccc(OCc5cccc(F)c5)c(Cl)c4)c3c2)cs1 | - | -
O=S1(=O)c2cccc(Cl)c2OC[C@H](c2ccccc2)N1Cc1cccc(F)c1 | . | -
Nc1c(N=Nc2ccc(-c3ccc(N=Nc4cc(S(=O)(=O)O)c5ccccc5c4N)cc3)cc2)cc(S(=O)(=O)O)c2ccccc12 | - | 13µM
CN(C)c1cccc(CN2CCN(c3ccccc3)CC2)c1 | - | -
c1ccc2c(c1)Sc1ccccc1N2CC1CN2CCC1CC2 (centres undefined) | ? | 12.6µM
CCN1C(=O)[C@@H]2[C@H]3[C@H](O)[C@H](O)CC(=NOC[C@@H](C)[C@H](OCc4ccccc4)C(C)C)[C@@H]3CC[C@H]2C1=O | . | -[8.59 µM]
C#CCCCON=C1C[C@@H](O)[C@H](O)[C@H]2[C@@H]3C(=O)N(Cc4ccc5c(c4)OCO5)C(=O)[C@@H]3CC[C@@H]12 | -[8.59 µM] | -[8.59 µM]
CCCCCC(=O)N1C[C@@H](O)[C@H](n2cc(-c3ccc(F)cc3)nn2)C[C@H]1c1ccc(OC)cc1 | - | -
O=C(CSc1ncccn1)NCC1Cc2cccc(-c3ncccn3)c2O1 (centres undefined) | - | 141µM
O=c1ncccn1[C@@H]1O[C@H](CO)C(O)[C@@H]1O (some centres undefined) | - | -
CC(C)[C@@]1(NC(=O)[C@@H]2C[C@H]3c4cccc5[nH]cc(c45)C[C@@H]3N(C)C2)O[C@]2(O)[C@H]3CCCN3C(=O)[C@H](Cc3ccccc3)N2C1=O | - | ?
Cc1ccc(C(=O)OC[C@H]2O[C@H](Cl)C[C@H]2OC(=O)c2ccc(C)cc2)cc1 | -[8.59 µM] | -[8.59 µM]
COc1cc2c(cc1Nc1nc(Nc3ccsc3C(N)=O)c3cc[nH]c3n1)N(C(=O)CN(C)C)CCC2 | . | 1.6µM
SMILES | LASV entry inh | MARV entry inh
O=C1CC[C@@]2(O)[C@H]3Cc4ccc(O)c5c4[C@@]2(CCN3CC2CC2)[C@H]1O5 | - | -
O=c1cc(-c2cccc(O)c2)oc2ccc(O)cc12 | ? | -
CCCSc1cc(OC)c(CCN)cc1OC | ? | 22µM
COC[C@@H](O)[C@H]1OCc2ccccc2[C@H]1C=Cc1ccccc1 | -[8.59 µM] | -[8.59 µM]
CCOC(=O)C1OC1C(=O)N[C@@H](CC(C)C)C(=O)NCCC(C)C (some centres undefined) | - | 5µM
COC1=C[C@@H](C(=O)N[C@H]2CCCC[C@H]2NC(C)=O)[C@]2(C)Cc3ccccc3[C@H]2CC1=O | -[8.59 µM] | ?
C[C@@H](NS(=O)(=O)c1cccc(Cl)c1F)[C@H](O)c1ccccc1 | - | -
COC(=O)C1=C(C(=O)OC)[C@@H]2N(CC=C(C)C)c3ccccc3[C@@]23CCC(=O)N(Cc2cccc(C(F)(F)F)c2)C3=N1 | -[8.59 µM] | -[8.59 µM]
CCCCCC(=O)N1C[C@@H](n2cc(-c3ccc(F)cc3)nn2)[C@H](O)C[C@H]1c1ccccc1 | - | ?
CN1[C@@H]2CC[C@H]1CC(OC(c1ccccc1)c1ccccc1)C2 (some centres undefined) | 14µM | 13µM
C=NCc1cc2c(OC[C@@H](O)CNC(C)(C)C)cccc2[nH]1 | - | ?
CNC[C@H](O)c1ccc(O)c(O)c1 | ? | 7.9µM!
C[C@@]12CC[C@H](O)C[C@@H]1CC[C@H]1[C@@H]2C[C@@H](O)[C@]2(C)[C@@H](C3=CC(=O)OC3)CC[C@]12O | 3.5µM | 1.4µM
CCc1cccc(N(C)C(N)=Nc2cccc3ccccc23)c1 | ? | 28.2µM
COc1cc(CCN)ccc1O | - | -
CCS(=O)(=O)c1ccc(OC)c(Nc2ncc(-c3cccc(-c4ccccc4F)c3)o2)c1 | . | -
CC(=O)OC1(c2ccccc2)CCN(CCc2ccccc2)CC1 | - | ?
